Results as given in the supplement of paper PMC11732987, “Enantioselective OTUD7B fragment discovery through chemoproteomics screening and high-throughput optimisation” (Communications Chemistry, 2025).

Columns and labels:
Assay in all cases: log2 ratio of Biotin-Ahx-Ub-VS probe labelling (fragment/DMSO); higher = less target engagement (more negative = stronger competition), active = hit call of the paper (q ≤ 0.05, log2 ratio ≤ -1)
Settings in all cases: compound concentration: 200 uM; treatment time: 3 h
USP42 = molecular target: T1, USP42 (UniProt Q9H9J4)
T1 sequence (whole entry): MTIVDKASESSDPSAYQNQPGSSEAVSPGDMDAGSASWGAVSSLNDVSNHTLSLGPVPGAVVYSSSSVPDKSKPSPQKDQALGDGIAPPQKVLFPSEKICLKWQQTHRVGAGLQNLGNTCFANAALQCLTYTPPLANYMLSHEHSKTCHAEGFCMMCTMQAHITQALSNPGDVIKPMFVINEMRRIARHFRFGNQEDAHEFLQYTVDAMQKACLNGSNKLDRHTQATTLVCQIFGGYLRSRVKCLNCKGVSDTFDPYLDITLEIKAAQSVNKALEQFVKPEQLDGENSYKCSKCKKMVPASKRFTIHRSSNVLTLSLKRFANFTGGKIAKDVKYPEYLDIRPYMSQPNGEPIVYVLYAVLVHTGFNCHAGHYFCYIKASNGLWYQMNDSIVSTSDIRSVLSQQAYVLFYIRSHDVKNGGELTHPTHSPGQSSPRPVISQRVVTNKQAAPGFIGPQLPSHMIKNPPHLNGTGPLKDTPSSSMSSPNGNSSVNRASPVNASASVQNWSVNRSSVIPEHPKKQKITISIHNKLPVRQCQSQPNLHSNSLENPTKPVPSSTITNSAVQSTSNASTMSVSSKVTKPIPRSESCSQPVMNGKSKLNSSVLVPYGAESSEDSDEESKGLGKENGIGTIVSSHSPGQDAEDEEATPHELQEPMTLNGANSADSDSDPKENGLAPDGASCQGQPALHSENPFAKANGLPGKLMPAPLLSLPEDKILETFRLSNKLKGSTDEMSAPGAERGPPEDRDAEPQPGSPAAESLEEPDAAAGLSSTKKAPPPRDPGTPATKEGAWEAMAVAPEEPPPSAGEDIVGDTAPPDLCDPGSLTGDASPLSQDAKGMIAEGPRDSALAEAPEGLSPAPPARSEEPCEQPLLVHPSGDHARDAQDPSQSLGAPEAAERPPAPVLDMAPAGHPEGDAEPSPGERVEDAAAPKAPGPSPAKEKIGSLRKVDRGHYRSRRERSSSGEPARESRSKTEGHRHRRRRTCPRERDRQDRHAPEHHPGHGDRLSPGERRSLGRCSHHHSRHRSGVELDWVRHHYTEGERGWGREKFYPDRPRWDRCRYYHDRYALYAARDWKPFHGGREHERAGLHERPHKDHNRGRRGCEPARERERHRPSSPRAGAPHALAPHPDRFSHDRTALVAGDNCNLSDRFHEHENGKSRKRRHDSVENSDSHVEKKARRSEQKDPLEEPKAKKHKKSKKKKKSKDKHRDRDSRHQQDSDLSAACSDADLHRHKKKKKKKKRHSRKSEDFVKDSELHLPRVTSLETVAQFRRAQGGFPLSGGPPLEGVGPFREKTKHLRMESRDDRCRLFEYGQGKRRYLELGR
Outline: (§1)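 HEK293T lysate (495 µg per sample, in Tris/CHAPS/IGEPAL buffer with protease inhibitors) was exposed in triplicate for 3 h to fragment at 200 µM or to vehicle, then to Biotin-Ahx-Ub-VS at 0.5 µM final for 1 h. Labelled DUBs were enriched on NeutrAvidin, digested with LysC and trypsin, and analysed by diaPASEF LC-MS/MS. Spectronaut label-free quantities were normalised to the global median, and values are average log2 ratios of fragment over vehicle from an unpaired t-test. Only proteins with ≥2 unique peptides were used.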

USP46 = USP46 (UniProt P62068)
Chain of USP46 (P62068 whole entry): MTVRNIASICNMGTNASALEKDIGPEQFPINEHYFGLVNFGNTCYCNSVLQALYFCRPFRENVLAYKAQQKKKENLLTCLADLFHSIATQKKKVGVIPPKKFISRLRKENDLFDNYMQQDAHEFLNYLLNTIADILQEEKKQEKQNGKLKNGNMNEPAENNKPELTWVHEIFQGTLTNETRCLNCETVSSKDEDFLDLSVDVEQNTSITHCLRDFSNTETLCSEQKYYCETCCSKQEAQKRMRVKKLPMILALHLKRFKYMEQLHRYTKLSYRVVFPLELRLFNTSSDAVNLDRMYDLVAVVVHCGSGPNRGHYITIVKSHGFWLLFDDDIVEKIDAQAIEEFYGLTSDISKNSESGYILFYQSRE
Outline: as §1

USP47 = molecular target: T2, USP47 (UniProt Q96K76)
T2 sequence (whole entry): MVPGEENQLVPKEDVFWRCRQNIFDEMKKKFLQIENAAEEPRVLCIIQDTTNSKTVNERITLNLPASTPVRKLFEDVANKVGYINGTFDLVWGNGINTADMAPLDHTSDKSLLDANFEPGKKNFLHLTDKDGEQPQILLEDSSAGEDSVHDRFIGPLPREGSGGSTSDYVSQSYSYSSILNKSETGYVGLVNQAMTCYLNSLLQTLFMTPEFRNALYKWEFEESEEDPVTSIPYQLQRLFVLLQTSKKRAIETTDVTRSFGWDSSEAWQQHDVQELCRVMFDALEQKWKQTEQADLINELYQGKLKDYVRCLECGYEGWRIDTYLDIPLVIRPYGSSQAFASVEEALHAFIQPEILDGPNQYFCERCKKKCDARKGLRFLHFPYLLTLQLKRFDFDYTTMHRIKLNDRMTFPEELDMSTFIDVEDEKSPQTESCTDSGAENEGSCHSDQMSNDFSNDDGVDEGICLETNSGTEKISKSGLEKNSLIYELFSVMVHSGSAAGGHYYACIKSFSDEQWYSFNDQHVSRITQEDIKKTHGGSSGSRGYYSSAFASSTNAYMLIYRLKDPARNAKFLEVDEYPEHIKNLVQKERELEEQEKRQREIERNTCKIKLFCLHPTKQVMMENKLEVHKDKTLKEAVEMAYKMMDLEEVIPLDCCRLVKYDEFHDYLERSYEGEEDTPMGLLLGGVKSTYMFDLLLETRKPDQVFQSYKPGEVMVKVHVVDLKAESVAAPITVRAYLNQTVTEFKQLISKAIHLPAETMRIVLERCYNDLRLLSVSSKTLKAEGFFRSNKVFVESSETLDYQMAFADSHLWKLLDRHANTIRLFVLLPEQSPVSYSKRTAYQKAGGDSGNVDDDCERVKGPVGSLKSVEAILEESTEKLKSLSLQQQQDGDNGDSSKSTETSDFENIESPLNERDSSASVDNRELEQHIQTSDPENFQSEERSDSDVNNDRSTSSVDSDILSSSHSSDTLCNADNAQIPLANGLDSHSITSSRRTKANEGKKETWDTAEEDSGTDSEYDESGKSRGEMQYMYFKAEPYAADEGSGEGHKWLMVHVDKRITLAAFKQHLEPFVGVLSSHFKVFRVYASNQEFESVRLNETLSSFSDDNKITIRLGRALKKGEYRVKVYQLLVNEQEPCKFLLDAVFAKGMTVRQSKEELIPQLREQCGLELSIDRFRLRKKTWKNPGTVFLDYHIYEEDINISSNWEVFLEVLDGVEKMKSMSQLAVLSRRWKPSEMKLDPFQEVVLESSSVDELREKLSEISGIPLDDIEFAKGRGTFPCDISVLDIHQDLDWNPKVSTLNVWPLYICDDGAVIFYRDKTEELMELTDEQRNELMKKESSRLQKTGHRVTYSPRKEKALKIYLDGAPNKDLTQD
Outline: as §1

USP48 = molecular target: T3, USP48 (UniProt Q86UV5)
T3 sequence (whole entry): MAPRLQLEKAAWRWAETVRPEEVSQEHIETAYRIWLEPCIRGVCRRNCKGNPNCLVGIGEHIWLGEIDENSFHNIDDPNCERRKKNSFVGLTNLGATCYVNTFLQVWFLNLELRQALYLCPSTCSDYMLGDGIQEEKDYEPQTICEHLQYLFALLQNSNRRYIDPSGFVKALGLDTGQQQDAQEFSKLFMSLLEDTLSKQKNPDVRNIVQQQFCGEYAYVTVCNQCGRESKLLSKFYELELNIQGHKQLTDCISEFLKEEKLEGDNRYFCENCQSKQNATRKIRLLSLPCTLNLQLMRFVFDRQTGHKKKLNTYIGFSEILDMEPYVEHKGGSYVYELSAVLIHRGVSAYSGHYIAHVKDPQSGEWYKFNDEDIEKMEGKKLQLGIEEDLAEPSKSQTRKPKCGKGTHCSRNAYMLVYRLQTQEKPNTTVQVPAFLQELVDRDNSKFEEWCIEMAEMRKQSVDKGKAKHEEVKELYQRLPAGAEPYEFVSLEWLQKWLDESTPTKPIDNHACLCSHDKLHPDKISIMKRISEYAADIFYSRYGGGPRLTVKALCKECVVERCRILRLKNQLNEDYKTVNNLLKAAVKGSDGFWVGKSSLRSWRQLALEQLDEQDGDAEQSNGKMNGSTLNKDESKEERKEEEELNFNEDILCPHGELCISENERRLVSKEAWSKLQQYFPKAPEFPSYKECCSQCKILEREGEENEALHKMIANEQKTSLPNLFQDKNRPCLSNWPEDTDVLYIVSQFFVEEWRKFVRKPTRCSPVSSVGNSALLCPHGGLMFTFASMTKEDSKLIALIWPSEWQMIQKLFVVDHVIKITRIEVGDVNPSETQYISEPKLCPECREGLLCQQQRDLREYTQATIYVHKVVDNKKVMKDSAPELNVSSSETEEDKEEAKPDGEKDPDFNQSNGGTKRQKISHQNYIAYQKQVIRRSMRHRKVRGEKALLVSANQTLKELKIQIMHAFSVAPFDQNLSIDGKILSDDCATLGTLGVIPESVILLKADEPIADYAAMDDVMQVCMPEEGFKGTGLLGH
Outline: as §1

USP5 = molecular target: T4, USP5 (UniProt P45974)
T4 sequence (whole entry): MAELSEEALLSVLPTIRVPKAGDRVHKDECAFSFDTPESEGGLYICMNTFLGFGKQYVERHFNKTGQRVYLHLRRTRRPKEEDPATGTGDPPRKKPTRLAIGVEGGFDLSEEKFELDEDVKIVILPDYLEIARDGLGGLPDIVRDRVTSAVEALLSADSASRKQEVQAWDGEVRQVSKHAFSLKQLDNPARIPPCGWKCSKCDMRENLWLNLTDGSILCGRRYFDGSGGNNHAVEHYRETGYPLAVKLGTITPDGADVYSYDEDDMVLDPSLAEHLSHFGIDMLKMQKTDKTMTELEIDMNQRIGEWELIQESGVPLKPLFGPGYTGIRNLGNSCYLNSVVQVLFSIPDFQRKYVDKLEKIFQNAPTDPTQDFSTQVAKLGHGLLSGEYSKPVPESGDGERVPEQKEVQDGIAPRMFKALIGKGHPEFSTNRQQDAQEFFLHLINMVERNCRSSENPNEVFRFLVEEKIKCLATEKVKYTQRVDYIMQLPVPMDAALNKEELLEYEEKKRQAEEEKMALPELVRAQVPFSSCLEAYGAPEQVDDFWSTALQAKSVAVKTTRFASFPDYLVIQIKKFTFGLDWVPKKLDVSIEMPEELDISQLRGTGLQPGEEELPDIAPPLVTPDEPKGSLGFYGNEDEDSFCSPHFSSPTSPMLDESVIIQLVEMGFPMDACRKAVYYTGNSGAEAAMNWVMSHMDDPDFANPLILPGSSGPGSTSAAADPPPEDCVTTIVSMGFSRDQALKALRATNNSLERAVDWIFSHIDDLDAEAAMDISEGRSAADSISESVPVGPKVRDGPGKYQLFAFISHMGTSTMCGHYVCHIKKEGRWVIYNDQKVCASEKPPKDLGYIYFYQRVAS
Outline: as §1

USP54 = USP54 (UniProt Q70EL1)
Chain of USP54 (Q70EL1 whole entry): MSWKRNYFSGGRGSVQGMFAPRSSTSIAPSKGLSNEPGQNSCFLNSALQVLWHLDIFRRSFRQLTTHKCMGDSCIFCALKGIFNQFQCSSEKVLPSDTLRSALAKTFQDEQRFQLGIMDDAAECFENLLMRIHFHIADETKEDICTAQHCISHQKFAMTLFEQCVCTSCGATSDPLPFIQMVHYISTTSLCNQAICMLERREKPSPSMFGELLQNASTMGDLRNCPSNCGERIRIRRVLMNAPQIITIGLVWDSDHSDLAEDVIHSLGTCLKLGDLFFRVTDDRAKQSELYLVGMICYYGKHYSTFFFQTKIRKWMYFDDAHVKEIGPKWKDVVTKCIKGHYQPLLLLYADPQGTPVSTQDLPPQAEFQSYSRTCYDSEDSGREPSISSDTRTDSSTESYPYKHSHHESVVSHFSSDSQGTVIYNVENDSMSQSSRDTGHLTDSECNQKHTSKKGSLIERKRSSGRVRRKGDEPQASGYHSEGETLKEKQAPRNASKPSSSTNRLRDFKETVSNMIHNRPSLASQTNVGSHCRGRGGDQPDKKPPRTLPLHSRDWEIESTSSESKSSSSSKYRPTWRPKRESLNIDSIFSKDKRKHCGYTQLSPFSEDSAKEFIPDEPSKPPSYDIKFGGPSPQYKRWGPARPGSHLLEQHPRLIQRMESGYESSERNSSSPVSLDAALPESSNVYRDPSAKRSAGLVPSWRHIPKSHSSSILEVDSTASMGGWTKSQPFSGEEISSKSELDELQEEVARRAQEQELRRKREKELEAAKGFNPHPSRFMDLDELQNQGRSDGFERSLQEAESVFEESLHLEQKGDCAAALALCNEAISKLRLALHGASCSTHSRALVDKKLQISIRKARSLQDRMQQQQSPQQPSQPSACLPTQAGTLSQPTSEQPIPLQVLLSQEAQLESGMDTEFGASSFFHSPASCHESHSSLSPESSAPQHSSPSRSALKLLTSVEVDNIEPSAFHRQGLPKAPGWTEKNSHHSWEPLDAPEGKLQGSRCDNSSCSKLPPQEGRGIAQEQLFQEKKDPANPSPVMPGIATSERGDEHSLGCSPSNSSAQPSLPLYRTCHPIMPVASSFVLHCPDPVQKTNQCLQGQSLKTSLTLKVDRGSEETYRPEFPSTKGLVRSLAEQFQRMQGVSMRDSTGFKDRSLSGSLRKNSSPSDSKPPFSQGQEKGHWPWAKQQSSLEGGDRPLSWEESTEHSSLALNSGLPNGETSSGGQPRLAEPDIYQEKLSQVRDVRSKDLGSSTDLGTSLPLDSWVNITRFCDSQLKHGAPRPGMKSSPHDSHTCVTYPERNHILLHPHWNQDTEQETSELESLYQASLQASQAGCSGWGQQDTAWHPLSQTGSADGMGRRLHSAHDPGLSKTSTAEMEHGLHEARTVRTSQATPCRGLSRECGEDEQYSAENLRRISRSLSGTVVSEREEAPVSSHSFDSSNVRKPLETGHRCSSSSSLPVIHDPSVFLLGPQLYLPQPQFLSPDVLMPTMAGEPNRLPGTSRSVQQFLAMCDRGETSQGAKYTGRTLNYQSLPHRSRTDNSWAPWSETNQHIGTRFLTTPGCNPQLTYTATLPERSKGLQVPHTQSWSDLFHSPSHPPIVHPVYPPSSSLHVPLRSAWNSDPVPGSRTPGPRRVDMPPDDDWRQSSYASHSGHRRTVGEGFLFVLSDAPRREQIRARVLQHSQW
Outline: as §1

USP7 = USP7 (UniProt Q93009)
Chain of USP7 (Q93009 whole entry, looked up): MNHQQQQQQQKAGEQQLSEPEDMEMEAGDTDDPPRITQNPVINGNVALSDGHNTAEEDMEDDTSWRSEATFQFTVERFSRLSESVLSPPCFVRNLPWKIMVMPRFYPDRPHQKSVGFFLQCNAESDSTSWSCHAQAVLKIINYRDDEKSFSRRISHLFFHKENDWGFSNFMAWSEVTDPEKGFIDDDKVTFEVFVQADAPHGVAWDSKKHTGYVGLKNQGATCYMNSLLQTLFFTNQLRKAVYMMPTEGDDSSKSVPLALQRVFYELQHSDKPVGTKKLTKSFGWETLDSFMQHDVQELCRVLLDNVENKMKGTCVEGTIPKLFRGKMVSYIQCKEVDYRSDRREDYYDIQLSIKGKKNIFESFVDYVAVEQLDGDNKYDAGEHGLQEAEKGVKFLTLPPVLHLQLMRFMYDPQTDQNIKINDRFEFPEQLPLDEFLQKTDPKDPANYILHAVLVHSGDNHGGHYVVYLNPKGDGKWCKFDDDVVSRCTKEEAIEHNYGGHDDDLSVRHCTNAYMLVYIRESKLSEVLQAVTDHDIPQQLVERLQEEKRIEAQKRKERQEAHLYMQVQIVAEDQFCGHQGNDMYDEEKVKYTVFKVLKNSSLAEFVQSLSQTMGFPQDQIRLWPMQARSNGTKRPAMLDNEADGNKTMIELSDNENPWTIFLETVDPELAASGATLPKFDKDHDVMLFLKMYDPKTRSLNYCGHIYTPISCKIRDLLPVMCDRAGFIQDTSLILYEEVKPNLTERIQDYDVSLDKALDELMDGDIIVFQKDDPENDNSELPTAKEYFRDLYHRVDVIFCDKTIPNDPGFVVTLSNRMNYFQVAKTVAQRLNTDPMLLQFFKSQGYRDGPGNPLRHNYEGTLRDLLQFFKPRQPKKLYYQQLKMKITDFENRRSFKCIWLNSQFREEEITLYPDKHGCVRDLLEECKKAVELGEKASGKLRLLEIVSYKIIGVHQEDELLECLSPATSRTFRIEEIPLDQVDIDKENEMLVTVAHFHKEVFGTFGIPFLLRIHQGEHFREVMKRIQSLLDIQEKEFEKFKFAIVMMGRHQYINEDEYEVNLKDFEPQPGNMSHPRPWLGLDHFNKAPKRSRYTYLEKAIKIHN
Outline: as §1

USP8 = molecular target: T5, USP8 (UniProt P40818)
T5 sequence (whole entry): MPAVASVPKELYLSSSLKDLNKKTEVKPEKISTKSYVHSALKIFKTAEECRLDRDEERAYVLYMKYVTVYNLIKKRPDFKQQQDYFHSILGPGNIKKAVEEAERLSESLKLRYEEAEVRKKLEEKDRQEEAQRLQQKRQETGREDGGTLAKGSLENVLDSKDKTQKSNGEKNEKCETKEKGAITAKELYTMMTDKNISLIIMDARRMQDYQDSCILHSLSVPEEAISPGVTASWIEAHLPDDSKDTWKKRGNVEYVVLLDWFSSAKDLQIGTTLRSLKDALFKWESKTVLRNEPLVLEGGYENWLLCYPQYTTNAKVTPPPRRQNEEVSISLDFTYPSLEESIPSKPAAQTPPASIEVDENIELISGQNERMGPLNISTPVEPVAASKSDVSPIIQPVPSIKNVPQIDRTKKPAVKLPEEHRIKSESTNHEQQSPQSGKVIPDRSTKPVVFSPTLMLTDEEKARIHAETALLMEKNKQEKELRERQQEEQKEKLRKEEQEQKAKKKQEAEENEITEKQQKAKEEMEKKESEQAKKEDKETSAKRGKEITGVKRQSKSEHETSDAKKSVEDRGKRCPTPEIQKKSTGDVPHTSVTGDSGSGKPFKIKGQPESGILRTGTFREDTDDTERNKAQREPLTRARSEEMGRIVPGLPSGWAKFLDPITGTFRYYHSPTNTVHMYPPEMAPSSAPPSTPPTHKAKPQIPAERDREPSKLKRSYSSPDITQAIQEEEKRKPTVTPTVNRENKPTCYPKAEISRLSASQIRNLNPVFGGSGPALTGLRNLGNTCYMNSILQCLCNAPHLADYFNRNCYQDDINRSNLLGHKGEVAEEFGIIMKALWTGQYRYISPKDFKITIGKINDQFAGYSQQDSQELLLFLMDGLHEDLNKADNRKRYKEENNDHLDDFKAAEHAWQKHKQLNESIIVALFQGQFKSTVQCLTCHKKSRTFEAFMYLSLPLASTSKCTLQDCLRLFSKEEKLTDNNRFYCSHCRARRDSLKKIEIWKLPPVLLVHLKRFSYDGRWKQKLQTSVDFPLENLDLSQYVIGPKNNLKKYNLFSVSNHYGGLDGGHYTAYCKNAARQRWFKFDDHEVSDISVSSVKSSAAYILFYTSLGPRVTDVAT
Outline: as §1

Measured: log2 ratio of Biotin-Ahx-Ub-VS probe labelling

COc1ccc(-c2csc(NC(=O)CCl)n2)cc1
inactive: USP42 -0.269 | USP46 -0.355 | USP47 -0.0139 | USP48 -0.611 | USP5 0.0191 | USP54 0.204 | USP7 -0.576 | USP8 -0.316
